Efa HMGR inh: E. faecalis class II HMG-CoA reductase inhibition; purified E. faecalis HMGR, NADPH absorbance 340 nm kinetic; inhibition, % at 10 µM; hit rate 0.41% among 190,000; AID 1066;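 active = inhibition above a set limit, the median over all tested compounds plus 3 SD, cut at about 9.5% in these data; inconclusive = no clear call, values can overlap the other calls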;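 note: enzyme runs in reverse so mevalonate oxidation gives rising NADPH absorbance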
m-calpain inh: blocks pig calpain II enzyme activity; inhibition, % at 16 µM; hit rate 0.37% among 220,000; purified calpain II, fluorogenic peptide substrate, 30 min;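 active = inhibition above about 50%, limit read from the data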
Arbovirus anti: arbovirus infection inhibition | arbovirus infection cell-based antiviral screen | inhibition, % at 10 µM | hit rate 0.37% among 200,000; in the data active = inhibition above about 30%
HSV augment: increases HSV replication in cells. HSV replication augmentation in cells, fold increase. maximum fold increase. hit rate 0.005% among 220,000. AID 1956; in the data active = maximum fold increase above about 1.5; inconclusive = no clear call, values can overlap the other calls; tested in PC3 cells
ROMK primary: modulators of human ROMK potassium channel; B-score at 10 µM; hit rate 2% among 130,000; P48048; Tet-inducible ROMK, thallium flux fluorescence; actives lie on both sides;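 active = signal ratio slope over the read window, or its plate-corrected B-score, at least 3 SD from the plate mean, either direction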;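 note: B-score of the F/F0 ratio slope over 7 to 12 s after thallium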
Target sequence (P48048 whole entry, looked up): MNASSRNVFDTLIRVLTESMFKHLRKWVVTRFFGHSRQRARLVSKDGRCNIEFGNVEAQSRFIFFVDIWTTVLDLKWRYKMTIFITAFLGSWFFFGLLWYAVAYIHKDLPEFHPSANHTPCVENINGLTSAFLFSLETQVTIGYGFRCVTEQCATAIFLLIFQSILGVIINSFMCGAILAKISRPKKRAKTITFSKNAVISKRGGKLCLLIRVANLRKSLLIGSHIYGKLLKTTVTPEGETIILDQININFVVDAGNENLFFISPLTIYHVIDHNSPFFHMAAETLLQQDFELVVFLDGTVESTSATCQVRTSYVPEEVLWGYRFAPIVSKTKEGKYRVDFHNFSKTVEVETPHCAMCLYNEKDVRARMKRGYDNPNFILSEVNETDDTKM
ROMK retest: human ROMK channel modulation, retest confirmation | AID 1917 | normalized thallium flux (F/F0 slope) at 10 µM | hit rate 54% among 3,000 | ROMK thallium flux, fluorescence ratio; stronger effect = lower value | shares compounds with ROMK primary;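 active = Flux at 10 µM at least 3 SD below or above vehicle control mean in one or both replicates; inconclusive = no clear call, values can overlap the other calls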
Of the large screens only hits and unclear results are named; the others gave an inactive call (follow-up assays come after a bar, where shown); ! = not active in a repeat. The list is not random: actives were taken first. Their share in the collection is about 2.1%.

COc1ccccc1C1=NOC(COc2ccc3c(C)cc(=O)oc3c2)C1 (configuration not stated)	ROMK primary 3.33 (no result: Efa HMGR inh, Arbovirus anti) | ROMK retest inactive
C/C(=N\NC(=S)Nc1c(C)cccc1C)c1ccc(O)cc1	none (no result: Efa HMGR inh, Arbovirus anti, ROMK primary) | ROMK retest inactive
COc1cc(/C=C2\SC(=S)N(NS(=O)(=O)c3ccc(C)cc3)C2=O)ccc1O	HSV augment inconclusive (no result: Efa HMGR inh, Arbovirus anti, ROMK primary)
O=C(Nc1ccc(Oc2cccc(C(F)(F)F)c2)nc1)c1cccs1	none (no result: Efa HMGR inh, Arbovirus anti, ROMK primary) | ROMK retest 0.064
Cn1c(N)c(C(=O)COC(=O)c2ccccn2)c(=O)n(C)c1=O	none
CSc1ccc(CN2CCN(Cc3ccc([N+](=O)[O-])cc3)CC2)cc1	ROMK primary -3.9 | ROMK retest 0.054
O=C(c1ccc(F)cc1F)N1CCN(c2n[nH]c(=O)[nH]c2=O)CC1	none
Cc1ccc(C(=O)OCC(=O)Nc2ccc(N(C)C)cc2)cc1NC(=O)c1ccco1	none
Cc1ccc2[nH]c3c(N4CCCCCC4)ncnc3c2c1	ROMK primary -4 (no result: HSV augment) | ROMK retest 0.058
CCOc1ccc(C(=O)NC(=S)Nc2cccc(S(=O)(=O)NC3=NCCC3)c2)cc1	ROMK primary 5.7 | ROMK retest inactive
O=C(Nc1ccc2c(c1)OCO2)c1cc(-c2ccncc2)nc2ccccc12	none (no result: ROMK primary) | ROMK retest 0.068
O=C(Nc1cccc(NC(=O)c2cccs2)c1)c1ccc2c(c1)OCCO2	none
O=C(CSc1ccccc1)Nc1ccc(S(=O)(=O)Nc2ncccn2)cc1	none
O=C1CCCC/C1=C\Nc1ccc(C(=O)O)c(O)c1	none (no result: Efa HMGR inh, Arbovirus anti, ROMK primary)
CC(C)(C)NCC(O)(c1ccc(Cl)cc1)c1ccc(Cl)cc1	none
COc1ccc(NC(=O)CN(C)S(=O)(=O)c2ccc(Cl)cc2)c([N+](=O)[O-])c1	none (no result: ROMK primary)
c1ccc(-c2cn(-c3ccccc3)c3[n+]2CCS3)cc1	none
CCn1cc(C(=O)NCc2ccc(C)o2)c2cc(OC)c(OC)cc2c1=O	none (no result: ROMK primary) | ROMK retest inconclusive
c1cc2c(cn1)cnc1cscc12	ROMK primary 2.6 | ROMK retest inactive
Clc1cccc(Cl)c1CSc1nnc([C@@H]2CCCN2)o1	none (no result: Efa HMGR inh, Arbovirus anti, ROMK primary)
CCC(C)NCCC(=O)Nc1ccc(Cl)c(S(=O)(=O)Nc2ccc(Cl)cc2)c1 (configuration not stated)	ROMK primary -4.07 | ROMK retest 0.0637
CCn1c(N)[n+](CC(=O)Nc2ccc(SC(F)F)cc2)c2ccccc21	none (no result: Efa HMGR inh, Arbovirus anti, ROMK primary)
Cn1c(Cc2ccccc2)nnc1SCc1nc2ccccc2c(=O)[nH]1	none | ROMK retest inactive
CC(C)OC(=O)CSc1nnc2c(n1)[nH]c1ccc(F)cc12	none
COCCCNC(=O)/C(C#N)=C/c1ccc(F)cc1	ROMK primary -3.87 | ROMK retest 0.0522
CC(=O)c1ccc(N2CCN(C(=O)c3cccc(Oc4ccccc4)c3)CC2)cc1	none | ROMK retest inactive
COCCNC(=O)/C(C#N)=C/c1ccc(SC)cc1	ROMK primary -3.92 | ROMK retest 0.0493
O=C(NC1CC1)c1cc2c(s1)-c1ccccc1OC2	none (no result: ROMK primary)
COc1ccc(/C=C2\N=C(c3ccccc3)NNC2=O)cc1	none (no result: Efa HMGR inh, Arbovirus anti, ROMK primary)
CCCCCCCCCCCCCCCCn1cc[n+](C)c1	m-calpain inh 54! | ROMK retest 0.065
N#Cc1c(NC(=S)NC(=O)c2ccccc2)sc2c1CCCC2	none
CCn1c(=O)c(C)nn2c3ccccc3nc12	none (no result: ROMK primary) | ROMK retest inactive
CC1(C)CC(=O)C2=C(C1)NC(=S)C(C#N)C21CCCCC1 (configuration not stated)	none (no result: Efa HMGR inh, Arbovirus anti)
COc1ccc(OC)c(NC(=O)CSc2ncnc3c2cnn3-c2ccccc2Cl)c1	ROMK primary -3.2 | ROMK retest 0.06
O=S(=O)(Cc1ccccc1)NCC1CCCO1 (configuration not stated)	none (no result: ROMK primary)
Cc1cc(C(=O)NNc2ccc(C(C)C)cc2)n(C(C)(C)C)n1	none (no result: Efa HMGR inh, Arbovirus anti)
COCCNC(=O)/C(C#N)=C/c1ccc(OC(=O)c2cccs2)c(OC)c1	ROMK primary -4.36 | ROMK retest 0.044
O=C(NC1CCSC1=O)C1CCCCC1 (configuration not stated)	none
CCOc1ccccc1N(CC(=O)NCCSc1ccccc1)S(C)(=O)=O	none
N#CC1=C(N)NC(SCc2ccc(Cl)cc2)=C(C#N)C12CCCCC2	m-calpain inh 64 | ROMK retest 0.062
COc1ccc(S(=O)(=O)N[C@H](C(=O)O)C(C)C)cc1	none
CCOC(=O)c1c(CSC(=N)N)n(-c2ccc(C)cc2)c2cc(Br)c(OC(C)=O)cc12	none (no result: ROMK primary) | ROMK retest 0.045
CCOC(=O)c1cc(C)sc1NC(=O)C(c1ccccc1)c1ccccc1	none
Cc1ccsc1/C=C1\SC(N)=NC1=O	none (no result: HSV augment)
CC(OC(=O)c1ccncc1)C(=O)Nc1cc(S(=O)(=O)N2CCCCC2)ccc1Cl (configuration not stated)	ROMK primary -4.8 | ROMK retest 0.068
CN(C)CCOc1cc(Cl)cc(Cl)c1	none (no result: ROMK primary)
CC(=O)NCC(=O)OC(C)C(=O)Nc1ccc(C(C)=O)cc1 (configuration not stated)	none (no result: ROMK primary) | ROMK retest inactive
COc1ccc(Cn2c(O)c(C=Nc3ccc(OC)cc3)c3ccccc3c2=O)cc1	none (no result: ROMK primary)
COc1ccc(C(=O)n2nc(C)cc2Nc2ccccc2)cc1	ROMK primary 1.75 | ROMK retest inconclusive
Cn1c(CNC(=O)OC(C)(C)C)nnc1SCC(=O)N1CCOCC1	none (no result: Efa HMGR inh, Arbovirus anti)
Cc1cc2nnc(SCC(=O)Nc3cccc(S(=O)(=O)N4CCOCC4)c3)n2c2ccccc12	none (no result: ROMK primary) | ROMK retest inactive
O=C1NC(c2cccc([N+](=O)[O-])c2)Oc2ccccc21 (configuration not stated)	none
CC1(C)CC(=O)C2=C(C1)N(CCN1CCOCC1)C1=C(C(=O)CC(C)(C)C1)C2c1cccc(Cl)c1	ROMK primary -3 | ROMK retest 0.052
O=C(N/N=C/c1c(O)n(-c2ccccc2Cl)c(=O)c2ccccc12)c1cccnc1	Arbovirus anti 35.9, ROMK primary -3.56 (no result: HSV augment) | ROMK retest 0.0578
COc1cccc(C2CCCCN(C)C2=O)c1 (configuration not stated)	none (no result: Efa HMGR inh, Arbovirus anti, ROMK primary)
CC1=C/C(=C\C=C(C#N)C#N)N(C)c2ccccc21	HSV augment inconclusive, ROMK primary -3.99 (no result: Efa HMGR inh, Arbovirus anti) | ROMK retest 0.0414
CCOC(=O)C1CCCN(C(=O)c2cccc([N+](=O)[O-])c2C)C1 (configuration not stated)	none (no result: ROMK primary)
CSc1ccc(C(=O)C2CCCN(S(=O)(=O)c3c(C)noc3C)C2)cc1 (configuration not stated)	none
O=S(=O)(NC1CCN(Cc2ccccc2)CC1)c1ccc2ccccc2c1	ROMK primary -3.47 | ROMK retest 0.0644
CCOC(=O)CC1CCCCN1Cc1nc(-c2ccc(F)c(OC)c2)oc1C (configuration not stated)	ROMK primary -3 | ROMK retest 0.06
CNC(=S)N/N=C/c1ccc(-c2cc([N+](=O)[O-])ccc2Cl)o1	none
C#CCO[C@@H]1C[C@H](n2cnc3c(NC(=O)c4ccccc4)ncnc32)O[C@@H]1CO	none (no result: Efa HMGR inh, Arbovirus anti, ROMK primary)
Cc1csc2nc3cc(C(N)=O)ccc3c(=O)n12	none (no result: Efa HMGR inh, Arbovirus anti, ROMK primary) | ROMK retest inactive
CCOc1ccccc1NC(=O)c1ccc(S(=O)(=O)N(C)C)cc1	none
COC(=O)[C@@]1(Cc2ccc(F)cc2)[C@H]2c3cc(C(=O)N4CCCC4)n(CCc4ccc(O)c(O)c4)c3C[C@H]2CN1C(=O)c1ccccc1	none (no result: HSV augment) | ROMK retest inconclusive
CN(C)CC1CCCCC1OC(=O)c1ccc(Br)cc1 (configuration not stated)	none

From PubChem
